# Of roughly 7,900 targets only a part is listed; those with a hit were picked by preference. About 0.6% of all pairs of compound and target were hits. A number with no mark means an inactive call.
# Legend:
# Experiment in all cases: log2 fold change, soluble protein after heating vs DMSO (PISA); higher = thermal stabilisation; K562 cells, 10 uM, 30 min; active = over 0.2 and 3.5 SD of the protein, either way, in both replicates (recomputed)
# [1] = compound: CC[C@@H]1C(=O)N(C)c2cnc(Nc3ccc(C(=O)NC4CCN(C)CC4)cc3OC)nc2N1C1CCCC1
# How it was run: (§1)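 K562 cells at 2×10^6 cells/mL were given 10 μM compound for 30 min. Aliquots then went through 3 min of heating across 48°C-58°C, were pooled, and were extracted in PBS with 0.5% NP-40 at 4°C, and the supernatant after 21,000xg for 90 min was quantified by TMTpro 16plex LC-MS/MS with channel sums equalised. Thermal stability relative to control samples, from duplicates, is given as log2 fold change.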
# [2] = compound: CC[C@@H]1C(=O)N(C)c2cnc(Nc3ccc(C(=O)N[C@H]4CC[C@H](N5CCN(CC6CC6)CC5)CC4)cc3OC)nc2N1C(C)C [volasertib]
# How it was run: as §1
# [3] = compound: CC[C@H](C)N1C=C(C2=C(C=C(C=C21)C3=CN=C(C=C3)N4CCNCC4)C(=O)NCC5=C(C=C(NC5=O)C)C)C
# How it was run: as §1
# [4] = compound: CC[C@H](C)[C@@H](C(=O)N[C@@H]([C@@H](C)O)C(=O)N[C@@H](CC(C)C)C(=O)[C@]1(CO1)C)NC(=O)[C@H]([C@@H](C)CC)N(C)C(=O)C [epoxomicin]
# How it was run: as §1
# [5] = compound: CCn1c(C(=O)N(C2CC2)C2CC2)cc2c3c(ncn3C)c(Nc3cc(C)n(C)n3)nc21
# How it was run: as §1
# [6] = compound: CCn1cc(-c2ccnc3[nH]c(-c4cccc(CN(C)C)c4)cc23)c(-c2ccc(NC(=O)N(C)C)cc2)n1
# How it was run: as §1
# [7] = compound: CN(C)CC(=O)Nc1ccc2[nH]c(=O)c3ccccc3c2c1
# How it was run: as §1
# [8] = compound: CN(CCOC1=CC=C(C=C1)C[C@H]2C(=O)NC(=O)S2)C3=CC=CC=N3 (racemic) [rosiglitazone]
# How it was run: as §1
# [9] = compound: CN1C2=C(C3=C1C(=O)N(N=C3)CC4=CC(=CC=C4)N)SC(=C2)S(=O)C
# How it was run: as §1
# [10] = compound: CN1CCC(CNc2ccc3ncc(-c4cccc(OC(F)(F)F)c4)n3n2)CC1
# How it was run: as §1
# Sequence of UniProt Q9BXJ8 (Q9BXJ8 whole entry, looked up): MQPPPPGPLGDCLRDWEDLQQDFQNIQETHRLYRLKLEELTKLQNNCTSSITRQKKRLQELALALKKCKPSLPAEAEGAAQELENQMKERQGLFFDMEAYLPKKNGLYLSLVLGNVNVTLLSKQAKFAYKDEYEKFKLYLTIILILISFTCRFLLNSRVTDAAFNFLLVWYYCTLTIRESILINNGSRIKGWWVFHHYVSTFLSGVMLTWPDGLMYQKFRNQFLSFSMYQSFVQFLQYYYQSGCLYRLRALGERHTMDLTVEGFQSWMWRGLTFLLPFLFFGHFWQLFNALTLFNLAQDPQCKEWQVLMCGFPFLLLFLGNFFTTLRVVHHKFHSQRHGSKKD
# Sequence of UniProt Q9Y4E8 (Q9Y4E8 whole entry, looked up): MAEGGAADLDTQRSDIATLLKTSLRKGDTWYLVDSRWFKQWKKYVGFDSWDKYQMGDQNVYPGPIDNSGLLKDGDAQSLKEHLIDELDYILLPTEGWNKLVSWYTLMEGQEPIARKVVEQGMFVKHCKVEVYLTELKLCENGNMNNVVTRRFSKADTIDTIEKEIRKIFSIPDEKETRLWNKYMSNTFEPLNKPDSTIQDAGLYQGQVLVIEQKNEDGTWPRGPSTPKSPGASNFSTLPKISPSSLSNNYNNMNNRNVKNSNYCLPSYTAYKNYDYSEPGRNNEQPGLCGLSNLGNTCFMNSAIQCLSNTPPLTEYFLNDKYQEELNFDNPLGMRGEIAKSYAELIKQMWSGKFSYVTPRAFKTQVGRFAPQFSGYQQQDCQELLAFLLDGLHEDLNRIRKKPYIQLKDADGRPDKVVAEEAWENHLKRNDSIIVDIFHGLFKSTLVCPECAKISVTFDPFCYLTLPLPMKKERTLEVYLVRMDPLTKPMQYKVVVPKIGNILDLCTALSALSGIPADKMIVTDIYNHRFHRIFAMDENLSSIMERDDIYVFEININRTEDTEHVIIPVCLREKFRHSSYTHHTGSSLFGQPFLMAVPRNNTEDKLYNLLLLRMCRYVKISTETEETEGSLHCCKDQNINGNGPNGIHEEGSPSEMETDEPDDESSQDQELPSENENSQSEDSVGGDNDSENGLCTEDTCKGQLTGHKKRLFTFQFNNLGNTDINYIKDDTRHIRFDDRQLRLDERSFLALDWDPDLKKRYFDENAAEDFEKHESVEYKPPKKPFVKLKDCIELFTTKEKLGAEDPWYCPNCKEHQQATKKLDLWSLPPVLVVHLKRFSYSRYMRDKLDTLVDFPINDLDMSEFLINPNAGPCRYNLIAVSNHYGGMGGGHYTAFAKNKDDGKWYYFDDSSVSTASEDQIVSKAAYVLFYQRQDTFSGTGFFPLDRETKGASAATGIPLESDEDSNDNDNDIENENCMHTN
# Sequence of UniProt A0JNW5 (A0JNW5 whole entry, looked up): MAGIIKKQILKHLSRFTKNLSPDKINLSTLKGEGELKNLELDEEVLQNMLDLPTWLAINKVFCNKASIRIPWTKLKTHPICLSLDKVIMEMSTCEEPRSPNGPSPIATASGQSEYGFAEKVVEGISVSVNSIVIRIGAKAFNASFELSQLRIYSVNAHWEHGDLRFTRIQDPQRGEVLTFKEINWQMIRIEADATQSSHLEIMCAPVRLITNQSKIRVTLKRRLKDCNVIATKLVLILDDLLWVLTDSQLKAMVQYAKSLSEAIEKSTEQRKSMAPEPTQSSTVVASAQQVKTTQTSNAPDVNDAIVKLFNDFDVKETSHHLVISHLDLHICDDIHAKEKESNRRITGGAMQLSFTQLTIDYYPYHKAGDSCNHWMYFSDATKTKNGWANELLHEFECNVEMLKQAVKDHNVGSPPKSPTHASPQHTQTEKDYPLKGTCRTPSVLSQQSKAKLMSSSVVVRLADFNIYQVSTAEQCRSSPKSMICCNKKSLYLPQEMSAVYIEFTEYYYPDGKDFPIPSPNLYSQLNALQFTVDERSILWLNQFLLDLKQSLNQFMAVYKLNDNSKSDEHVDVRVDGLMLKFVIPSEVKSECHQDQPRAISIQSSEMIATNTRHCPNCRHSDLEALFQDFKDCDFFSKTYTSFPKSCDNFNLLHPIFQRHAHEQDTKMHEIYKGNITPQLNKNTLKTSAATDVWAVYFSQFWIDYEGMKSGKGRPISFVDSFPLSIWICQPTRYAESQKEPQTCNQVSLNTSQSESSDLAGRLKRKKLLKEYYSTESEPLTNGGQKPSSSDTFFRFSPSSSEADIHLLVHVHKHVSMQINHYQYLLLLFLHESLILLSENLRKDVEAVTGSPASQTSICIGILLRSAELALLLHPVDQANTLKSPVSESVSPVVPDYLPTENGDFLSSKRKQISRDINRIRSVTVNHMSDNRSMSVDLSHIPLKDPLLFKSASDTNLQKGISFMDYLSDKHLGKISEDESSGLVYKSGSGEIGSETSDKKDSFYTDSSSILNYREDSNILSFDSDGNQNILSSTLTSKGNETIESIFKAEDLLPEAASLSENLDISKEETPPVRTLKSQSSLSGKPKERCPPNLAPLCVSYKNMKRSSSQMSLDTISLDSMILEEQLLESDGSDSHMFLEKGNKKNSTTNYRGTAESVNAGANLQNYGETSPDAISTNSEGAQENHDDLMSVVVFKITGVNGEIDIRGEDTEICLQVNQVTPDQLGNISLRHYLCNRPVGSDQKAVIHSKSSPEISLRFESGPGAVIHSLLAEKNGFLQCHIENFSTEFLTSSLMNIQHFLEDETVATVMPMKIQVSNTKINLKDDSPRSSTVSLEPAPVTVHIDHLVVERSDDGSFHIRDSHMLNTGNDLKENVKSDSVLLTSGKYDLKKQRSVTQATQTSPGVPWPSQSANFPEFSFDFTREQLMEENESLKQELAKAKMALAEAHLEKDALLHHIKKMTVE
# Sequence of UniProt Q9H270 (Q9H270 whole entry, looked up): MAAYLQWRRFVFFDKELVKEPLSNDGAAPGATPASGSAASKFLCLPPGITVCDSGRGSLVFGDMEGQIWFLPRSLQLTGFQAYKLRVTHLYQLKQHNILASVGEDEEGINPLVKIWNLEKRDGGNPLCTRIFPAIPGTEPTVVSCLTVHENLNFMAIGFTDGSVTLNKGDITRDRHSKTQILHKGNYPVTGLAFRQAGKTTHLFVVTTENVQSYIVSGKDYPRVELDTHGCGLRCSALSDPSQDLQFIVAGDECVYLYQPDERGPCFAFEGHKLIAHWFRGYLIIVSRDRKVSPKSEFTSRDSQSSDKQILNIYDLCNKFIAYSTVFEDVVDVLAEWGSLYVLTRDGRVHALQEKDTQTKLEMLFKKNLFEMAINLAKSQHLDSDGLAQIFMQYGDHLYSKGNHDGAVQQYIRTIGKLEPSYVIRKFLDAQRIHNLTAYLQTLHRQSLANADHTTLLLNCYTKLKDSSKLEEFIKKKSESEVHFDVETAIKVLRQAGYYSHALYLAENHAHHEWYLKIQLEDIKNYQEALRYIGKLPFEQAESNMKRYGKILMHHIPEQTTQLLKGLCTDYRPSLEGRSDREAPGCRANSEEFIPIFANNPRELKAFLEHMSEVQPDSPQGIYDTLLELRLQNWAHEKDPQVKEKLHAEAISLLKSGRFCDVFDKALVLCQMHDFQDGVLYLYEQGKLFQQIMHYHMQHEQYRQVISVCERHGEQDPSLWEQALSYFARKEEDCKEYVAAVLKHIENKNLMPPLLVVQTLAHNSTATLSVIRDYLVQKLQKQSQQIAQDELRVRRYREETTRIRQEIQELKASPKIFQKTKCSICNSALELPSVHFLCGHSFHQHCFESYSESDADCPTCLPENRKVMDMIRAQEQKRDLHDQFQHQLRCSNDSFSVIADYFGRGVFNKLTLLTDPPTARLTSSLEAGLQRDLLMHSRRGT
# Sequence of UniProt Q9NZ09 (Q9NZ09 whole entry, looked up): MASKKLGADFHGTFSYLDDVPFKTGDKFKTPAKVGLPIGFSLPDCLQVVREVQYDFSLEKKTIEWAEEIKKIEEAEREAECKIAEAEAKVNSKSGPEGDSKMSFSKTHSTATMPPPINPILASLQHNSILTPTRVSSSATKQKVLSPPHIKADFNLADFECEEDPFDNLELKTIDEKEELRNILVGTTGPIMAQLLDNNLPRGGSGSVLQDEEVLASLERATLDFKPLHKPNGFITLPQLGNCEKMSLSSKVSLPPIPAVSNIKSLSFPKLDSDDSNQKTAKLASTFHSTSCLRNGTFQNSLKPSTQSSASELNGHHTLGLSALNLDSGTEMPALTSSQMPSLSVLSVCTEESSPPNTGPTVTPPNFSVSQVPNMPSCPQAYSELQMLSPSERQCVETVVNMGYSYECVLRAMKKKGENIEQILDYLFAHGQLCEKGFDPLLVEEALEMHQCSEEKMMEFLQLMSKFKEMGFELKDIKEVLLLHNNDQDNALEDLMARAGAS
# Sequence of UniProt Q15388 (Q15388 whole entry, looked up): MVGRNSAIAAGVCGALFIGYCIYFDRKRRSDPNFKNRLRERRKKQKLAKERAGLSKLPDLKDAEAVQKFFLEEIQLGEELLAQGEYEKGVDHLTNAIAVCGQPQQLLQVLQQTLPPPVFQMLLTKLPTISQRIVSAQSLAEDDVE
# Sequence of UniProt Q9BTX3 (Q9BTX3 whole entry, looked up): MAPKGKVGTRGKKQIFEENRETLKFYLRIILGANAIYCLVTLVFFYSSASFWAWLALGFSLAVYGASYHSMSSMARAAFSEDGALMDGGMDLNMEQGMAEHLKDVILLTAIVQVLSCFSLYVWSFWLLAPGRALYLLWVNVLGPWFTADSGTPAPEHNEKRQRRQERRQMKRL
# Sequence of UniProt Q9UK41 (Q9UK41 whole entry, looked up): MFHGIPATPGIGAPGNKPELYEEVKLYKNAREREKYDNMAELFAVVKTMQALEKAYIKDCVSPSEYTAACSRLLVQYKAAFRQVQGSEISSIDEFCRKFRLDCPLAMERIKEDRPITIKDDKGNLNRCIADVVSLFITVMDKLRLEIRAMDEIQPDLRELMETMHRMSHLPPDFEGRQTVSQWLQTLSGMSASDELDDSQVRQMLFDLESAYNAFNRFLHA
# Sequence of UniProt Q9UL33 (Q9UL33 whole entry, looked up): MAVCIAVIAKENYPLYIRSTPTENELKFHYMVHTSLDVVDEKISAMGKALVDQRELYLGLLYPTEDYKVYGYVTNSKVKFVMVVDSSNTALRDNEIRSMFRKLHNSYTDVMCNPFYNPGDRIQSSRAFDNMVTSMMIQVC
Target,log2 fold change [1],log2 fold change [2],log2 fold change [3],log2 fold change [4],log2 fold change [5],log2 fold change [6],log2 fold change [7],log2 fold change [8],log2 fold change [9],log2 fold change [10]
VTI1B (UniProt Q9UEU0),-0.028,-0.066,-0.037,-0.057,0.036,-0.018,-0.009,0.006,0.018,-0.331 (active)
WDHD1 (UniProt O75717),-0.209,-0.458 (active),0.079,0.071,-0.018,-0.033,0.051,0.072,-0.063,-0.118
XPNPEP1 isoform 3 (UniProt Q9NQW7),0.027,0.049,0.018,-0.024,0,-0.043,0.051,0.028,-0.064,-0.076
TOM1 isoform 2 (UniProt O60784),-0.056,-0.196,0.037,-0.035,-0.018,-0.082,0.026,0.001,0.006,-0.274
TRIP10 (UniProt Q15642),-0.024,-0.11,0.047,0.034,-0.051,-0.051,0.04,0,-0.036,-0.056
USO1 isoform 2 (UniProt O60763),-0.108,-0.254 (active),0.025,0.043,0.001,-0.018,0.015,0.044,-0.059,-0.111
UHRF1BP1L (UniProt A0JNW5),0.165,0.034,-0.009,-0.022,-0.018,-0.086,0.02,0.028,-0.079,0.1
TRAPPC2L (UniProt Q9UL33),-0.109,-0.065,0.008,0.06,-0.076,-0.042,0.128,0.053,0.007,0.001
TNPO3 (UniProt Q9Y5L0),-0.182,-0.406 (active),0.039,0.041,0.002,-0.075,0.041,0.046,-0.036,-0.128
USP15 (UniProt Q9Y4E8),-0.095,-0.32 (active),0.066,0.03,-0.032,-0.056,0.031,0.058,-0.006,-0.129
TMEM173 (UniProt Q86WV6),0.219,0.156,0.086,0.026,0.021,-0.017,0.032,0.044,-0.049,0.293 (active)
VPS52 (UniProt Q8N1B4),-0.107,-0.383 (active),0.153,0.092,0.012,0.006,-0.021,0.094,0.037,-0.027
TMEM208 (UniProt Q9BTX3),-0.071,-0.208,-0.048,-0.03,-0.046,-0.022,0.274,0.081,-0.02,0.036
WNK1 isoform 7 (UniProt Q9H4A3),-0.021,-0.01,0.04,0.013,-0.012,-0.005,0.005,0.015,-0.001,0.019
TMEM41A (UniProt Q96HV5),0.036,0.035,-0.05,-0.055,0.021,0.165,-0.049,-0.002,0,0.01
UBAP1 isoform 4 (UniProt Q9NZ09),-0.012,-0.545 (active),0,0.092,-0.037,0.006,-0.034,0.022,0.023,-0.089
TNPO1 (UniProt Q92973),-0.182,-0.379 (active),0.046,-0.016,0.021,-0.025,0.018,0.012,-0.019,-0.055
TTC38 (UniProt Q5R3I4),0.076,0.253,0.041,0.012,-0.017,-0.05,0.136,-0.015,-0.049,-0.039
VPS50 (UniProt Q96JG6),-0.168,-0.415 (active),0.08,0.009,-0.037,-0.026,0.009,0.008,0.036,-0.101
VPS11 (UniProt Q9H270),-0.284 (active),-0.53 (active),0.14,0.025,-0.097,-0.074,0.059,0.077,0.03,-0.244
UGGT1 (UniProt Q9NYU2),-0.01,-0.058,0.03,-0.006,0.019,0.002,-0.024,-0.004,0.008,0.049
UBAP2L isoform 1 (UniProt Q14157),-0.026,-0.417,0.046,-0.005,0.059,0.026,-0.004,0.001,0,-0.023
TMEM189-UBE2V1 (UniProt I3L0A0),0.054,0.056,-0.137,-0.023,-0.003,0.048,0,0.04,-0.035,-0.009
"VARS2, A0A0G2JL52",-0.024,0.001,0.08,0.011,0.006,-0.013,0.007,0.03,-0.016,-0.126
TOMM20 (UniProt Q15388),-0.135,-0.075,-0.068,-0.089,0.078,-0.017,-0.005,-0.022,-0.033,-0.271 (active)
VPS28 (UniProt Q9UK41),-0.057,-0.3 (active),0.032,0.09,0.001,-0.048,0.011,0.102,-0.038,-0.139
VAMP7 (UniProt P51809),-0.057,-0.019,0.009,0.045,0.012,-0.026,0.014,-0.022,-0.07,-0.181
TMEM120A (UniProt Q9BXJ8),0.127,-0.053,0.119,0.198,-0.011,-0.128,0.015,0.149,-0.061,0.07
TMEM63B (UniProt Q5T3F8),-0.001,0.071,-0.019,0.039,0.041,0.011,-0.052,-0.052,0.042,-0.073

# — the supplement of paper PMC10849652
